The source of these data is PubChem BioAssay (NCATS).

Test [1] is described as follows: P-glycoprotein substrates identified in KB-3-1 adenocarcinoma cell line, qHTS therapeutic library screen (AID 1346986). Further: nearly all actives have a fitted effect of over 60% in size. In short, it runs like this:
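Cells seeded 500/well in DMEM/10% FCS; compounds pinned in dose-response; 72 h incubation; CellTiter-Glo added, 5 min, luminescence. KB-8-5-11 run ±tariquidar to test reversal of P-gp resistance.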

Test [2] is described as follows: P-glycoprotein substrates identified in KB-8-5-11 adenocarcinoma cell line, qHTS therapeutic library screen (AID 1346987). Further: nearly all actives have a fitted effect of over 65% in size. On activity change, negative = cytotoxicity: series mostly up to about 44 µM; on the % scale 0 is the no-effect control and ±100 the full control effect. In outline: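 KB-8-5-11, a colchicine-selected P-gp-overexpressing KB-3-1 subline, was grown without colchicine for the assay. Cells were seeded at 500 cells/well, dosed in concentration-response and incubated 72 h at 37 degree C, 5% CO2. Viability was read by CellTiter-Glo luminescence.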
Background: In qHTS, concentration-response curves come from the screen itself.

SMILES strings stand for the structures. Records with an inconclusive call do not appear. Unmarked numbers belong to inactive results. Activity calls are given as the source filed them. The call rests on the fitted dose curve; in most records, active means well fitted curve in the direction sought with a large enough effect; inconclusive means small, poorly fitted or top-dose-only effect, or another doubt; inactive means no such curve, though single readings can be large; an effect the other way counts as inactive or inconclusive.

On to `COc1ccc(C2(O)c3ccccc3NC(=O)C2O)cc1` (stereo not drawn), for which the Potency result in test [1] and in test [2] was “inactive” each time.
With `CC(=O)O[C@H]1[C@@H](O)[C@H](O[C@H]2[C@@H]3C=CO[C@@H](O[C@H]4O[C@@H](CO)[C@H](O)[C@@H](O)[C@@H]4O)[C@@H]3[C@@]3(CO)O[C@@H]23)O[C@@H](C)[C@@H]1OC(=O)/C=C/c1ccccc1`, the Potency entry in test [1] and in test [2] was “inactive” in each case.
For `CC1=C(C)C(=O)OC(C(C)C2CCC3C4C5OC5C5(O)CC(OC6OC(CO)C(OC7OC(C)C(O)C(O)C7O)C(O)C6O)CC(O)C5(C)C4CCC23C)C1` (stereo not drawn), the Potency result in test [1] and in test [2] was “inactive” each time.
Take `COc1cc(O)cc(/C=C/c2ccc(O[C@@H]3O[C@H](CO)[C@@H](O)[C@H](O)[C@H]3O)cc2)c1`: the Potency result in test [1] and in test [2] was “inactive” throughout.
For the compound `C=C1CC[C@@H]2[C@@](C)(CO[C@@H]3O[C@H](CO)C(O)[C@H](O)C3O)[C@H](O)CC[C@@]2(C)[C@@H]1CC/C(C)=C/CO` (stereo partly drawn), in test [1], the outcome is “inactive [at 9.29 µM]”. The activity change, negative = cytotoxicity in test [2] was 5.95% [at 9.29 µM].
For the compound `CC(=O)C1=CCC2C3CCC4CC(O[C@@H]5O[C@H](CO)[C@@H](O[C@@H]6O[C@@H](C)[C@H](O)[C@@H](O)[C@H]6O)[C@H](O)[C@H]5O[C@@H]5O[C@H](CO)[C@@H](O)[C@H](O)[C@H]5O)CCC4(C)C3CCC12C` (stereo partly drawn), the Potency entry in test [1] and in test [2] was “inactive” in each case.
Turning to `OC1CCC(Nc2ncc3nc(Nc4c(F)cc(F)cc4F)n([C@H]4CCOC4)c3n2)CC1` (stereo partly drawn), the Potency result in test [1] and in test [2] was “inactive” each time.
Turning to `C/C(=C\CCC(C)CCO)C(=O)O[C@@H]1[C@@H](O)[C@H](OC2OC=C(C(=O)O)C3CCC(C)(O)C23)O[C@H](CO)[C@H]1O` (stereo partly drawn), the Potency entry in test [1] and in test [2] was “inactive” throughout.
For `CC(C)=CCC/C(C)=C/CCC1(C)Oc2c(c(O)cc3c2CN(C(CCC(=O)O)C(=O)O)C3=O)CC1O` (stereo not drawn), the Potency entry in test [1] and in test [2] was “inactive” each time.
On to `CC(C)(C)C(=O)CN1C(=O)[C@H](NC(=O)Nc2cccc(C(=O)O)c2)CN(C2CCCCC2)c2ccccc21`, for which the Potency entry in test [1] and in test [2] was “inactive” in each case.
On to `CC1(C)CCC2(C(=O)OC3OCC(O)C(O)C3O)CCC3(C)C(=CCC4C5(C)CC(O)C(OC6OC(COC7OCC(O)C(O)C7O)C(O)C(O)C6O)C(C)(C)C5CCC43C)C2C1` (stereo not drawn), for which the outcome in test [1] and in test [2] was “inactive [at 9.29 µM]” in each case.
Consider `O=C(O)[C@@H]1C[C@H]2C[C@@H](CCc3nn[nH]n3)CC[C@H]2CN1`, for which the Potency result in test [1] and in test [2] was “inactive” throughout.
On to `O=C(CN1C(=O)C2(CCCC2)NCC1c1cc(F)cc(F)c1)Nc1ccc2c(c1)CC1(C2)C(=O)Nc2ncccc21` (stereo not drawn), for which the Potency entry in test [1] and in test [2] was “inactive” each time.
Turning to `CC1(C)CC[C@]2(C(=O)O[C@@H]3O[C@H](CO)[C@@H](O)[C@H](O)[C@H]3O)CC[C@]3(C)C(=CCC4[C@@]5(C)C[C@@H](O)[C@H](O)[C@](C)(C=O)C5CC[C@]43C)[C@@H]2[C@@H]1O` (stereo partly drawn), the Potency entry in test [1] and in test [2] was “inactive” each time.
On to `CC1C(OC(=O)c2ccccc2)C(O)C2C(C(=O)O)=COC(OC3OC(CO)C(O)C(O)C3O)C12` (stereo not drawn), for which the Potency entry in test [1] and in test [2] was “inactive” throughout.
For the compound `CN[C@H](CC(C)C)C(=O)N[C@H]1C(=O)N[C@@H](CC(N)=O)C(=O)N[C@H]2C(=O)N[C@H]3C(=O)N[C@H](C(=O)N[C@H](C(=O)O)c4cc(O)cc(O)c4-c4cc3ccc4O)[C@H](O[C@H]3C[C@](C)(N)[C@@H](O)[C@H](C)O3)c3ccc(c(Cl)c3)Oc3cc2cc(c3O[C@@H]2O[C@H](CO)[C@@H](O)[C@H](O)[C@H]2O[C@H]2C[C@](C)(NCc3ccc(-c4ccc(Cl)cc4)cc3)[C@@H](O)[C@H](C)O2)Oc2ccc(cc2Cl)[C@H]1O`, the Potency entry in test [1] and in test [2] was “inactive” throughout.
Consider `C[C@H](CCC(=O)O)[C@H]1CC[C@H]2[C@@H]3C[C@H](O)[C@@H]4C[C@H](O)CC[C@]4(C)[C@H]3CC[C@]12C`, for which the Potency entry in test [1] and in test [2] was “inactive” in each case.
Consider `C/C(=C\CCC1(C)C2CCC(C2)C1(C)O)C(=O)O` (stereo not drawn), for which the Potency result in test [1] and in test [2] was “inactive” in each case.
Take `C=C1C(=O)O[C@@H]2C[C@H](C)[C@@]3(O)C=C(C(C)=O)[C@]4(CC3C[C@H]12)C(=O)O[C@H]1C[C@@H](C)C(CCC(C)=O)=CC[C@H]14` (stereo partly drawn): the Potency entry in test [1] and in test [2] was “inactive” in each case.
For `CCC[C@@H]1O[C@@H]2C[C@H]3[C@@H]4CCC5=CC(=O)C=C[C@]5(C)[C@H]4[C@@H](O)C[C@]3(C)[C@]2(C(=O)CO)O1`, the Potency result in test [1] and in test [2] was “inactive” each time.
As for `CC1(C=O)CC[C@]2(C(=O)O[C@@H]3O[C@H](CO)[C@@H](O)[C@H](O)[C@H]3O)CC[C@]3(C)C(=CCC4[C@@]5(C)C[C@H](O)[C@H](O[C@@H]6OC[C@@H](O)[C@H](O)[C@H]6O)[C@@](C)(CO)C5CC[C@]43C)C2C1` (stereo partly drawn), the outcome in test [1] and in test [2] was “inactive [at 9.29 µM]” each time.
On to `CC/C=C\C/C=C\C/C=C\CCCCCCCC(=O)OCC(O)COC1OC(CO)C(O)C(O)C1O` (stereo not drawn), for which the Potency result in test [1] and in test [2] was “inactive” throughout.
For `C[C@@H](O)[C@H](NC(=O)c1ccc(C#Cc2ccc(CN3CCOCC3)cc2)cc1)C(=O)NO`, the Potency entry in test [1] and in test [2] was “inactive” throughout.
Turning to `O=C1CCC(=O)N(O)CCCCCNC(=O)CCC(=O)N(O)CCOCCNC(=O)CCC(=O)N(O)CCCCCN1`, the Potency entry in test [1] and in test [2] was “inactive” throughout.
